Reference: PubChem BioAssay (EPA / NIEHS)
Calls of active or inactive are those of the source. How the source made its calls: active means hit-call score of the fitted dose curve at least 0.9, where 1 is the maximum; inactive means score below 0.9. Peptide text beside a SMILES is read from it.

Assay: ATG_E_Box_CIS: Attagene CIS-FACTORIAL HepG2 Assay for human Enhancer Box (E-box) (AID 2282936)
Conditions: HepG2 E-box cis-reporter transcription, actives raise or lower the signal
Procedure: ATG_CIS is a cell-based, multiplexed-readout assay that uses HepG2, a human liver cell line, with measurements taken at 24 hours after chemical dosing in a 24-well plate.ATG_E_Box_CIS is one of 52 assay component(s) measured or calculated from the ATG_CIS assay. It is designed to make measurements of mRNA induction, a form of inducible reporter, as detected with fluorescence intensity signals by Reverse transcription polymerase chain reaction (RT-PCR) and Capillary electrophoresis technology.Data from the assay component ATG_E_Box_CIS was analyzed into 1 assay endpoint. This assay endpoint, ATG_E_Box_CIS, was analyzed with bidirectional fitting relative to DMSO as the negative control and baseline of activity. Using a type of inducible reporter, measures of mRNA for gain or loss-of-signal activity can be used to understand the reporter gene at the transcription factor-level as they relate to the gene USF1. Furthermore, this assay endpoint can be referred to as a primary readout, because this assay has produced multiple assay endpoints where this one serves a reporter gene function. To generalize the intended target to other relatable targets, this assay endpoint is annotated to the dna binding intended target family, where the subfamily is basic helix-loop-helix protein.
Human liver HepG2 cells are transiently transfected with multiple reporter transcription units (MRTUs) in 6-well plates using FuGene 6 reagent (Roche; 3 ml FuGene/1 mg DNA). The MRTU constructs are regulated by a cis-regulating element (promoter). […] A major difference between the CIS and TRANS system is that in CIS activities of endogenous TFs are measured, whereas the TRANS assay evaluates changes in activities of exogenous, chimeric NR-Gal4 proteins. […] At the end of 24 hour incubation, total RNA was isolated using TriZol reagent (Invitrogen). The isolated RNA is then reverse-transcribed using oligo(dT) primer and Mo-MLV reverse transcriptase (Invitrogen) with DNAse I (Ambion) treatment for 30 min. The one-tenth of the produced cDNA was amplified by PCR using Taq DNA polymerase (Invitrogen) and two reporter sequence-specific primers. The PCR products were fluorescently labeled by primer extension with 6-arboxyfluorescein (6-FAM) 5'-labeled reporter sequence-specific primer (2 min at 95 C, 20 s at 68 C and 10 min at 72 C) and these products were digested with 5U of HpaI (New England Biolabs) for 2h at 37 C. The fragments were purified using Qiaquick PCR columns (Qiagen), analyzed on an ABI 3130xL genetic analyzer (Applied Biosystems) with peak positions identified by using a set of X-rhodamine (ROX)-labeled MapMarker1000 molecular weight standards (BioVentures). The raw capillary electrophoresis data was processed using Attagraph software (Attagene).

Structure (SMILES)	outcome
CCCCCCOc1ccc(N)cc1	inactive
CC=C(C)C(C)=O	inactive
CC(CC=O)CC(C)(C)C (stereo not given)	inactive
C=C(C)C1CC=C(C)C(OC(C)=O)C1 (stereo not given)	inactive
Cc1c(Cl)cccc1Cl	inactive
Cn1ccnc1	inactive
CC1CCC(C(C)(C)S)C(=O)C1 (stereo not given)	inactive
CCCCNS(=O)(=O)c1ccccc1	inactive
O=C1CCCCCCCCCCCN1	inactive
O=C(O)CCC(=O)O	inactive
CC(C)(C)NC(=O)[C@H]1CC[C@H]2[C@@H]3CC[C@H]4NC(=O)C=C[C@]4(C)[C@H]3CC[C@]12C	inactive
N#Cc1ccc(C(c2ccc(C#N)cc2)n2cncn2)cc1	inactive
Oc1ccccc1Cc1ccccc1O	inactive
CCCCNC(=S)NCCCC	inactive
CCCCC(C=O)CC (stereo not given)	inactive
CCOC(=O)C1=NN(c2ccc(Cl)cc2Cl)C(C)(C(=O)OCC)C1 (stereo not given)	inactive
CC1(C)C(=O)N(CO)C(=O)N1CO	inactive
Clc1cccnc1	inactive
CCCC1CCCC(=O)O1 (stereo not given)	inactive
CC(C)=CCl	inactive

Structure (SMILES)	outcome
Oc1c(Cl)cc(Cl)c(Cl)c1Cl	inactive
C[Si](C)(C)N[Si](C)(C)C	inactive
CCc1occc(=O)c1O	inactive
CCOC(=O)c1ccc(C)cc1	inactive
COC(=O)[C@H](Cc1ccccc1)NC(=O)[C@@H](N)CC(=O)O (H-Asp-Phe-OMe)	inactive
Cc1cccc(C(C)(C)C)c1O	inactive
Nc1ccc(O)c([N+](=O)[O-])c1	inactive
Fc1ccc(Br)cc1	inactive
C=C(C)[C@@H]1CC=C(C)CC1	inactive
CCN1CN(CC)CN(CC)C1	inactive
CCOB(OCC)OCC	inactive
CC1=CCC(C(C)C)C=C1 (stereo not given)	inactive
CC(=O)C(C)C	inactive
CC(CCC(=O)O)(c1ccc(O)cc1)c1ccc(O)cc1	inactive
CCOc1ccc(NC(N)=O)cc1	inactive
CC(=O)OC1CCCCC1C(C)(C)C (stereo not given)	inactive
O=C(O)CCCC(=O)O	inactive
CCCCCCCCCCCC(C)=O	inactive
C=C(C)C(=O)OCCOC(=O)C(=C)C	inactive
Cc1noc(NS(=O)(=O)c2ccc(N)cc2)c1C	inactive
